These results are taken from PubChem BioAssay (NCATS).

Several values for one entry are separate records, joined by “and”; a condition that tells them apart may be missing. Equal entries are not always repeated. Inconclusive results are not listed. Activity calls are given as the source filed them. Unless noted, calls follow the shape of the full dose curve.

Experiment [1] deals with Bile acid receptor (Homo sapiens) (UniProt Q96RI1). The experiment can be described thus: qHTS assay for small molecule agonists of farnesoid X receptor signaling (AID 588527).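 Also: series mostly up to about 77 µM; 0% = vehicle basal and 100% = reference agonist.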 The note with it: HEK293T FXR-UAS-bla, beta-lactamase ratio, 16 h; activation: stronger effect = higher value. The procedure, abridged:
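FXR-UAS-bla HEK293T, 10% dialyzed FBS; cpds up to 92 uM titration, 16 h 37 C; CCF4 dye 2 h RT; fluorescence. Normalized to chenodeoxycholic acid 100 uM (100%) and DMSO (0%); Hill fit gives EC50, efficacy.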
(Quantitative high-throughput screening tests each substance at several concentrations.)

The target in experiment [2] is Peroxisome proliferator-activated receptor delta (Homo sapiens) (UniProt Q03181). The experiment is described as follows: qHTS assay for small molecule agonists of peroxisome proliferator-activated receptor delta signaling (AID 588534).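 Also: 0% = DMSO basal wells and 100% = positive control agonist at 10 µM.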 The method in brief:
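Reporter cells were plated and held 5 hrs at 37 C before compounds were added. After 18 hrs at 37 C, CCF4 dye was loaded for 2 hrs at RT and fluorescence measured.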

Experiment [3] addresses Glucocorticoid receptor (Homo sapiens) (UniProt P04150). The experiment can be described thus: qHTS assay for small molecule agonists of glucocorticoid receptor signaling (AID 588532; active = well fitted curve in the direction sought with a large enough effect in the signal ratio, with a control signal flat; the % refers to the signal ratio;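 also: 100% = dexamethasone at 0.1 µM and 0% = DMSO only wells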). Particulars: HeLa MMTV-bla, beta-lactamase ratio, agonist, 18 h; activation: stronger effect = higher value, percent of dexamethasone control, DMSO zero. The method in brief:
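MMTV-bla HeLa, beta-lactamase reporter; medium with 1% charcoal/dextran-stripped FBS; cpds up to 92 uM, 18 h, 37 C; CCF4 readout 460/530 nm; Hill fit → EC50, efficacy vs 0.1 uM dexamethasone = 100%.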

Experiment [4] has as its target Vitamin D3 receptor (Homo sapiens) (UniProt P11473). The experiment is described as follows: qHTS assay for small molecule antagonists of vitamin D receptor signaling (AID 588541).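 Also: receptor activated by calcitriol during compound treatment; series mostly up to about 77 µM; % is scaled to controls: 0 for no effect and ±100 for the full control effect.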 The procedure, abridged: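 VDR-UAS-bla HEK293T cells (2000/well, 2% charcoal-stripped FBS) were treated with titrated compounds plus 1-alpha,25-dihydroxyvitamin D3 (50 nM or 3 nM final) for 16 h at 37 C. CCF4 beta-lactamase fluorescence was read; Hill fits gave IC50.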

Experiment [5] shares this target. The experiment is described as follows: qHTS assay for small molecule agonists of vitamin D receptor signaling (AID 588543).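 Also: 0% = DMSO basal and 100% = reference agonist control.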 The procedure, abridged:
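β-lactamase reporter, VDR-UAS-bla HEK293T, agonist mode. Cells plated 5 h at 37 °C, compound titration 16 h at 37 °C, CCF4 dye 2 h RT, ratio 460/530 nm. Hill fit → EC50, efficacy vs 50 nM 1α,25-(OH)2D3.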

Experiment [6] in a line: qHTS assay for environmental chemicals that activate the Aryl hydrocarbon Receptor (AhR) signaling pathway (AID 651777; active = well fitted curve in the direction sought with a large enough effect; an effect the other way counts as inactive or inconclusive; also: % of control where 0% means no effect; nearly all actives have a fitted effect of over 15% in size). Particulars: 1A2-DRE human hepatoma cells, luciferase, 24 h; activation: stronger effect = higher value. The procedure, abridged:
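Concentration–response screening used 1,200 1A2-DRE cells per well, 24 hr compound exposure (37 C, 5% CO2), and One-Glo luminescence as the AhR-driven CYP1A2 reporter signal.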

A short description of experiment [7]: qHTS assay for small molecule agonists of the antioxidant response element (ARE) signaling pathway measured by Nrf2-dependant transcriptional activity (AID 720636; active = well fitted curve in the direction sought with a large enough effect in the repeat runs; an effect the other way counts as inactive or inconclusive;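 also: HepG2 cells with an ARE-driven luciferase reporter; % of control where 0% means no effect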). The method in brief: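 Attachment 6 hr at 37 C, then compound versus DMSO vehicle for 16 hr in ARE-luc HepG2 cells (1% dialyzed FBS); luminescence recorded 30 min after ONE-Glo addition at room temperature.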

Experiment [8] can be described thus: qHTS assay for small molecule agonists of the antioxidant response element (ARE) signaling pathway measured by Nrf2-dependant transcriptional activity - cell viability counter screen (AID 720653; active = well fitted curve in the direction sought with a large enough effect in the repeat runs; an effect the other way counts as inactive or inconclusive; also: % is scaled to controls: 0 for no effect and ±100 for the full control effect). Particulars: ARE-bla HepG2 viability, CellTiter-Glo ATP luminescence, 16 h; max response: stronger effect = lower value. The method in brief:
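ARE-bla HepG2 cells (2,000/well) rested 5 hrs at 37C/5% CO2, then exposed to compounds in DMSO for 16 hrs. Viability was read in the same wells as intracellular ATP by luminescence, 30 min at room temperature after reagent addition.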

Experiment [9] can be described thus: qHTS assay for cell viability of HEK293 cells (AID 743288; active = well fitted curve in the direction sought with a large enough effect; an effect the other way counts as inactive or inconclusive; also: % is scaled to controls: 0 for no effect and ±100 for the full control effect; nearly all actives have a fitted effect of over 50% in size). The note with it: ATP luminescence (CellTiter-Glo), 18 h; max response: stronger effect = lower value. The method in brief:
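Environmental chemicals tested in qHTS format against parental HEK293 cells; 18 h treatment, 37 C; read-out ATP luminescence (CellTiter-Glo), 30 min RT development.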

Experiment [10] is described as follows: qHTS assay for cell viability of the p53RE-bla HCT-116 cell line (AID 743292; active = well fitted curve in the direction sought with a large enough effect; an effect the other way counts as inactive or inconclusive; also: nearly all actives have a fitted effect of over 55% in size; also: potency is read from the fitted curve at half-maximal effect). The procedure, abridged: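 Compound-exposed HCT-116 (p53RE-bla) cells, 4,000 per well, were kept 16 h at 37 C following a 5 h preincubation. Cell number was estimated from total ATP by CellTiter-Glo luminescence read after 30 min at room temperature.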
Experiment [11] can be described thus: qHTS assay for small molecule agonists of the antioxidant response element (ARE) signaling pathway (AID 651741; active = well fitted activation curve with a large enough effect in the signal ratio; the % refers to the signal ratio; also: potency is read from the fitted curve at half-maximal effect). The method in brief: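 ARE-bla HepG2 cells (beta-lactamase reporter under ARE control) were plated at 2,000 cells/well, preincubated 5 h at 37 C/5% CO2, then treated with DMSO-dissolved compounds for 16 h at 37 C; LiveBLAzer B/G FRET substrate added, fluorescence read after 2 h at room temperature.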

The target in experiment [12] is Peroxisome proliferator-activated receptor alpha (Homo sapiens) (UniProt Q07869). The experiment is described as follows: qHTS assay for small molecule agonists of the peroxisome proliferator-activated receptor alpha (PPARalpha) signaling pathway (AID 651778; active = well fitted curve in the direction sought with a large enough effect; an effect the other way counts as inactive or inconclusive; also: % of control where 0% means no effect). The note with it: PathHunter PPARalpha complementation, chemiluminescence, 6 h; max response: stronger effect = higher value. The procedure, abridged:
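Cells plated at 2,000/well and held overnight at 37 C, 5% CO2, then compound added by pin tool for 6 hr; after PathHunter detection reagent and 60 min at room temperature, chemiluminescence from enzyme complementation was read.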

Experiment [13] can be described thus: qHTS assay for small molecule activators of the human pregnane X receptor (PXR) signaling pathway (AID 720659; call rule not given here; also: 0% is about no effect).
Experiment [14] is described as follows: qHTS assay for small molecule agonists of retinoid X receptor alpha signaling (AID 588544).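 As to activation: 0% = DMSO basal wells and 100% = reference agonist.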 The note with it: HEK293T RXRa-UAS-bla, beta-lactamase reporter, 18 h; 530 nm emission.
Experiment [15] deals with Retinoic acid receptor RXR-alpha (Homo sapiens) (UniProt P19793). The experiment is described as above.
For experiment [16], the target named is Thyroid hormone receptor beta (Homo sapiens) (UniProt P10828). The experiment can be described thus: qHTS assay for small molecule agonists of thyroid hormone receptor beta signaling (AID 588545). The method in brief: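 Agonist-mode beta-lactamase reporter assay, HEK 293 cells, 2% charcoal/dextran FBS; cells plated 4 hrs, compound 18 hrs at 37 C, CCF4 2 hrs RT. Normalized to 10 nM T3 (100%) and DMSO (0%); Hill fit gives EC50, efficacy.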

For experiment [17] the target is unchanged. The experiment is described as follows: qHTS assay for small molecule antagonists of thyroid hormone receptor beta signaling (AID 588547; active = well fitted inhibition curve with a large enough effect in the signal ratio, with a control signal flat, not every such curve was filed as active; the % refers to the signal ratio;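 also: cells stimulated with 0.4 nM T3 agonist during compound exposure; series mostly up to about 77 µM; % is scaled to controls: 0 for no effect and ±100 for the full control effect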). The note with it: TR-UAS-bla HEK293, beta-lactamase ratio, antagonist mode, 18 h. The procedure, abridged: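 TR-UAS-bla GripTite HEK293 cells in 2% charcoal/dextran FBS medium were preincubated 4 h at 37 C, given compound (0.59 nM to 92 uM) plus 0.4 nM T3 (final) for 18 h, then CCF4 for 2 h at RT; Hill fit gave IC50.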

Experiment [18] can be described thus: qHTS assay for small molecule activators of the p53 signaling pathway (AID 651743; active = well fitted activation curve with a large enough effect in the signal ratio, not every such curve was filed as active; the % refers to the signal ratio; also: potency is read from the fitted curve at half-maximal effect). The note with it: HCT-116 p53RE-bla, beta-lactamase FRET ratio, 16 h; activation: stronger effect = higher value. The procedure, abridged: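 p53RE-bla HCT-116 cells with a stably integrated beta-lactamase reporter under p53 response elements were plated, rested 5 hours at 37 C/5% CO2, then exposed to compounds in DMSO for 16 hours at 37 C. LiveBLAzer B/G FRET substrate was read after 2 hours at room temperature.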

Experiment [19] in a line: qHTS assay for small molecule activators of the nuclear factor-kappa B (NF-kB) signaling pathway (AID 651749; active = well fitted activation curve with a large enough effect in the signal ratio; the % refers to the signal ratio; also: series mostly up to about 77 µM; % of control where 0% means no effect). Particulars: NF-kB-bla ME-180 cells, beta-lactamase FRET ratio, 16 h; activation: stronger effect = higher value. The procedure, abridged: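 ME-180 cells stably carrying a beta-lactamase reporter under an NF-kB response element were exposed to compound or DMSO vehicle for 16 hr at 37C, 5% CO2. Pathway activation was read by FRET, since reporter expression disrupts FRET.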

Chain of Glucocorticoid receptor (Homo sapiens) (P04150 whole entry, looked up): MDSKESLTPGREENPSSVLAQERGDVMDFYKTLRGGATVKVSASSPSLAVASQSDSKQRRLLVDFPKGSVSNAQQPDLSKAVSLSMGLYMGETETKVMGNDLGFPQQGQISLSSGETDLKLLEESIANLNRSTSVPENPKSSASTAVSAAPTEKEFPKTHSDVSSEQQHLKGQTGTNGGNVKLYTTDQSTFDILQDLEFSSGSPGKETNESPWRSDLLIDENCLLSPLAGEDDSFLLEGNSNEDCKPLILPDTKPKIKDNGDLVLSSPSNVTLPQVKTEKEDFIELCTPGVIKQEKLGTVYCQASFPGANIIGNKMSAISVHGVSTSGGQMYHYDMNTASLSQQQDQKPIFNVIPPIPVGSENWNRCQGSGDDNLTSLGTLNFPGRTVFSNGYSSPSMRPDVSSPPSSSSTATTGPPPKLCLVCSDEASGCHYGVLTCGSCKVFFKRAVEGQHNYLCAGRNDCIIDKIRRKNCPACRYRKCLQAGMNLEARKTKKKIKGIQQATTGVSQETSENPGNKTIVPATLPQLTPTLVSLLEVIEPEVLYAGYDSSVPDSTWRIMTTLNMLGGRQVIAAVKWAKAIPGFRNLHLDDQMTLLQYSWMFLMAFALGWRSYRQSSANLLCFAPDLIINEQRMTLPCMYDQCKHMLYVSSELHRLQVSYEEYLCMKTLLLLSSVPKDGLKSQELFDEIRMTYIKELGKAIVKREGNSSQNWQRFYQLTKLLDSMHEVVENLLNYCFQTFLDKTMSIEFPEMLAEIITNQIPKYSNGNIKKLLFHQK
Chain of Vitamin D3 receptor (Homo sapiens) (P11473 whole entry, looked up): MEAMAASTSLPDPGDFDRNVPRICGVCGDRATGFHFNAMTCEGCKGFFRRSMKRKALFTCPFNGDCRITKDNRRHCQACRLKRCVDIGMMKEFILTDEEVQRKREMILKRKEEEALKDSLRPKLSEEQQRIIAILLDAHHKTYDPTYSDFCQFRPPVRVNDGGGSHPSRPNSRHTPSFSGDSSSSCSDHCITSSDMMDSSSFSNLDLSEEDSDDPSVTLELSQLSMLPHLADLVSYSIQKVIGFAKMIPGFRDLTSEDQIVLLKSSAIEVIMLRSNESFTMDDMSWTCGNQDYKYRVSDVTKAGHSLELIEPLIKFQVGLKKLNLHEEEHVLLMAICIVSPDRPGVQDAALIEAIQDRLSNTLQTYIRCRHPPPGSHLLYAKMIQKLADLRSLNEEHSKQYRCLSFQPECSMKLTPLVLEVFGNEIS
Chain of Bile acid receptor (Homo sapiens) (Q96RI1 whole entry, looked up): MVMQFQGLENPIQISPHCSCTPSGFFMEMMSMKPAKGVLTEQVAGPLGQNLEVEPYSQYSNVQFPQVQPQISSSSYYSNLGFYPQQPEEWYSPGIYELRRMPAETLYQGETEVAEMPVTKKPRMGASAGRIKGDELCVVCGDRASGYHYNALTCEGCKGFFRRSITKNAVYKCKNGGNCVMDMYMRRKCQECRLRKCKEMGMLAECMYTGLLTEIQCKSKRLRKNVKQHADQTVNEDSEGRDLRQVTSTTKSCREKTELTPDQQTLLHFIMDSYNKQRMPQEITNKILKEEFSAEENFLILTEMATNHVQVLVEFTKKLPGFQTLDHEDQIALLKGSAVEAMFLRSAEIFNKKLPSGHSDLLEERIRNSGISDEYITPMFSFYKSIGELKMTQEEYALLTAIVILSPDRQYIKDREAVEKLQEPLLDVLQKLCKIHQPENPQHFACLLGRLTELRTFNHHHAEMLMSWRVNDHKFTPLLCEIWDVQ
Chain of Peroxisome proliferator-activated receptor delta (Homo sapiens) (Q03181 whole entry, looked up): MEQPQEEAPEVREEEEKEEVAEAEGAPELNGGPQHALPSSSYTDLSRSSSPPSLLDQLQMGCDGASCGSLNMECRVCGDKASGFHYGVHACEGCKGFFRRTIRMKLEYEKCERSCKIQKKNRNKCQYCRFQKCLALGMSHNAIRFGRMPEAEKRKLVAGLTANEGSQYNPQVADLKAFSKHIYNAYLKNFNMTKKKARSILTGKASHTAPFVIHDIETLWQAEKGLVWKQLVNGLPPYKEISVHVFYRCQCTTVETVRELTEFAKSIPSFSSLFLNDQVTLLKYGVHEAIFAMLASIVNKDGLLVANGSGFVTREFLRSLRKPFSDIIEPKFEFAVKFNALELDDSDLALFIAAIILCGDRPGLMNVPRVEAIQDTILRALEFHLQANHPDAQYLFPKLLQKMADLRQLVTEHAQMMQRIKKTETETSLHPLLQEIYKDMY
Chain of Thyroid hormone receptor beta (Homo sapiens) (P10828 whole entry, looked up): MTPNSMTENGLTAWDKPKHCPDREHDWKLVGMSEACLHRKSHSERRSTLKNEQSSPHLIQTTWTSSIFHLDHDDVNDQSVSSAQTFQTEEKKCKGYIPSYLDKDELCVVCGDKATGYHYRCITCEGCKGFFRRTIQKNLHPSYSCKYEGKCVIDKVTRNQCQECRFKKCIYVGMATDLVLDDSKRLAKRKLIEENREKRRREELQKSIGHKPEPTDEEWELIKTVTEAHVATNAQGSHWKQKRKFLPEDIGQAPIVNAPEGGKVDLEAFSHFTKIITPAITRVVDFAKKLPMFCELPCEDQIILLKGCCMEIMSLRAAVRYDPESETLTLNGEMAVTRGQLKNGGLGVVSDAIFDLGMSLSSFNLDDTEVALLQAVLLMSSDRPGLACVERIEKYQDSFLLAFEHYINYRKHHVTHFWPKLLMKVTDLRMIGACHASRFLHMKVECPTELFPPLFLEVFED
Chain of Peroxisome proliferator-activated receptor alpha (Homo sapiens) (Q07869 whole entry, looked up): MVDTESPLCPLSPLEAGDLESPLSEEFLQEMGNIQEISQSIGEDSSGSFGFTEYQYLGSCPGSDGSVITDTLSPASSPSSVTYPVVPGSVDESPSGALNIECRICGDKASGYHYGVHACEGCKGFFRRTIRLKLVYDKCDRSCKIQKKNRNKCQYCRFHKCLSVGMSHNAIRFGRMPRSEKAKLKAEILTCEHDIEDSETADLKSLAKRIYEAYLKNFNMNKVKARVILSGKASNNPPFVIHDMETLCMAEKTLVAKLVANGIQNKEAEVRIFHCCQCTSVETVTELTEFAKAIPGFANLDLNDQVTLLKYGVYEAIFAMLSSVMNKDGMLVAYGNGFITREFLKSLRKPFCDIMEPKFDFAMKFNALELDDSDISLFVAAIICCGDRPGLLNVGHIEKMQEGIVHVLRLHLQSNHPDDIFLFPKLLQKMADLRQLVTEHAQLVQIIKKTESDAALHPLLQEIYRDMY
Chain of Retinoic acid receptor RXR-alpha (Homo sapiens) (P19793 whole entry, looked up): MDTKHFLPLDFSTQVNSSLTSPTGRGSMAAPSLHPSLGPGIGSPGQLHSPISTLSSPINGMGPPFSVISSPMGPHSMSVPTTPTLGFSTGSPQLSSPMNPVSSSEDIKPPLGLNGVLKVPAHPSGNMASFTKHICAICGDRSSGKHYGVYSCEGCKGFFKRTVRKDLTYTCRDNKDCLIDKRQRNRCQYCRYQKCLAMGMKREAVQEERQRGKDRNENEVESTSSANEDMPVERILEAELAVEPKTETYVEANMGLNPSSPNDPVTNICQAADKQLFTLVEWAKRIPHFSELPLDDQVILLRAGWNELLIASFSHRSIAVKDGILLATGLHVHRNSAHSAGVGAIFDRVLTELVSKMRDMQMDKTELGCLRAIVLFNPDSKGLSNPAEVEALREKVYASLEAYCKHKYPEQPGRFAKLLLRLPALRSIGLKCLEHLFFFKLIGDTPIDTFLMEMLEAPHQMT

Take `C[Si](Cl)(Cl)[Si](C)(Cl)Cl`: the activation in experiment [1] is 5.31% (inactive). Besides, the molecule was classed as inactive in [2].
Taken in the same sequence, the figures for `O=CNc1ccccc1` were -1.29% (inactive) and “inactive”.
On to `CC(C)OC(=O)C(O)(c1ccc(Br)cc1)c1ccc(Br)cc1`, for which the activation is 5.65% (inactive) in experiment [1], -15% (inactive) in [3] and 8.09% (inactive) in [6]. Further, the Potency result in [4] and in experiment [7] was “inactive” throughout. Moreover, the molecule was classed as inactive in [5]. The results for the max response in [8] and in experiment [9] were -7.97% (inactive) and -24.4% (inactive), respectively. For the same molecule, the Potency in [10] is 70.8 µM (active).
With `CC(C)(C)c1ccc(CSc2cnn(C(C)(C)C)c(=O)c2Cl)cc1`, the activation is 6.79% (inactive) in experiment [1], -0.474% (inactive) in [3] and -3.11% (inactive) in [6]. Also, the Potency in experiment [11] is 96.9 nM (active). In addition, in experiment [12], the max response was -6% (inactive). Further, the Potency entry in experiment [7] and in experiment [10] was “inactive” in each case. The molecule was classed as inactive in experiment [13].
Regarding `O=C(O)CC(C(=O)O)C(CC(=O)O)C(=O)O` (stereo not given), in experiment [1], the activation was -1.38% (inactive) and -0.082% (inactive). In addition, the call in [2] was inactive.
Regarding `Cn1c(=O)[nH]c(=O)n(C2CCC(O)CC2)c1=O` (stereo not given), in [1], the activation was -4.56% (inactive). The molecule was classed as inactive in [2].
For `CCCCCCCCCCCCOCC1CO1` (stereo not given), in experiment [1], the activation was -0.164% (inactive). Besides, the call in experiment [2] was inactive.
On to `CO/N=C(/C(=O)OC)c1ccccc1COc1ccccc1C`, for which the activation is -0.265% (inactive) in experiment [1], -0.293% (inactive) in [3], -0.43% (inactive) in experiment [19] and 13.1% (inactive) in experiment [6]. The molecule was called inactive in [5] and in experiment [13]. Further, the max response was 13.9% in [14], 5.1% (inactive) in experiment [12], -19.8% (inactive) in experiment [8] and -26.1% (inactive) in experiment [9]. The Potency result in experiment [15], in experiment [16], in experiment [7] and in [10] was “inactive” each time. For the same molecule, the activity change % (negative = inhibition) in experiment [17] is -29.5% (inactive). The Potency in experiment [18] was 25.1 µM (active).
As to `CC1=CC(=O)NS(=O)(=O)O1`, the activation in [1] is 1.83% (inactive) and 0.839% (inactive). The result in experiment [2] was inactive.
